Five targets from the supplement of paper PMC6411743 can be followed below.

± gives the standard deviation of the averaged measurements. The full data set covers some 5,400 targets. This sample favours those with the largest changes.

Compound in the test: Nc1nc2c(ncn2[C@@H]2O[C@H](COP(=O)(O)OP(=O)(O)OP(=O)(O)O)[C@@H](O)[C@H]2O)c(=O)[nH]1 [guanosine triphosphate]
Briefly: NP40-soluble protein abundance relative to vehicle (solubility fold change) (ratio); higher = more soluble protein in presence of GTP. The method, then:
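Solubility proteome profiling in Jurkat crude lysate. Lysate was treated with Mg-GTP (0.1-10 mM) for 10 min at room temperature and 3 min at 37 °C, then solubilised with 0.8% NP40 and benzonase, followed by ultracentrifugation. Proteins were quantified by TMT10 LC-MS/MS; the value is the NP40-soluble abundance relative to the NP40-processed vehicle, from 3 independent experiments.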

UniProt Q9NVP1, sequence (Q9NVP1 whole entry): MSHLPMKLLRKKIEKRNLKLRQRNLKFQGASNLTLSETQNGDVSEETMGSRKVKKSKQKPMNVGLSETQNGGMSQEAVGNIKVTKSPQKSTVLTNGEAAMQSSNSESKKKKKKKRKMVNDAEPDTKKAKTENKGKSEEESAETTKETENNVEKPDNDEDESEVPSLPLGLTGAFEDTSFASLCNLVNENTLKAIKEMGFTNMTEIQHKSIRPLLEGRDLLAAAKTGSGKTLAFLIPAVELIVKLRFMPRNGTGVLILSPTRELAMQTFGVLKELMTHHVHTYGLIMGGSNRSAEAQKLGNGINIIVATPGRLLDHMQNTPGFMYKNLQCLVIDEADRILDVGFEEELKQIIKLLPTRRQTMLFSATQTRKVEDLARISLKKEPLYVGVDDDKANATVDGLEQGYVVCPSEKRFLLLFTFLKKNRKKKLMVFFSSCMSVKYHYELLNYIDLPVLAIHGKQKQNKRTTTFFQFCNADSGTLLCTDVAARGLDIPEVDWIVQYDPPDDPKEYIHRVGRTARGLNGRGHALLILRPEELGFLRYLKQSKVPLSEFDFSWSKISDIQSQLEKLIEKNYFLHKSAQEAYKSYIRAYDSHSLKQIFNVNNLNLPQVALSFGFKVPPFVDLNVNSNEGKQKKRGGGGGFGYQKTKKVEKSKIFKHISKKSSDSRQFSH
UniProt Q9NVR5, sequence (Q9NVR5 whole entry): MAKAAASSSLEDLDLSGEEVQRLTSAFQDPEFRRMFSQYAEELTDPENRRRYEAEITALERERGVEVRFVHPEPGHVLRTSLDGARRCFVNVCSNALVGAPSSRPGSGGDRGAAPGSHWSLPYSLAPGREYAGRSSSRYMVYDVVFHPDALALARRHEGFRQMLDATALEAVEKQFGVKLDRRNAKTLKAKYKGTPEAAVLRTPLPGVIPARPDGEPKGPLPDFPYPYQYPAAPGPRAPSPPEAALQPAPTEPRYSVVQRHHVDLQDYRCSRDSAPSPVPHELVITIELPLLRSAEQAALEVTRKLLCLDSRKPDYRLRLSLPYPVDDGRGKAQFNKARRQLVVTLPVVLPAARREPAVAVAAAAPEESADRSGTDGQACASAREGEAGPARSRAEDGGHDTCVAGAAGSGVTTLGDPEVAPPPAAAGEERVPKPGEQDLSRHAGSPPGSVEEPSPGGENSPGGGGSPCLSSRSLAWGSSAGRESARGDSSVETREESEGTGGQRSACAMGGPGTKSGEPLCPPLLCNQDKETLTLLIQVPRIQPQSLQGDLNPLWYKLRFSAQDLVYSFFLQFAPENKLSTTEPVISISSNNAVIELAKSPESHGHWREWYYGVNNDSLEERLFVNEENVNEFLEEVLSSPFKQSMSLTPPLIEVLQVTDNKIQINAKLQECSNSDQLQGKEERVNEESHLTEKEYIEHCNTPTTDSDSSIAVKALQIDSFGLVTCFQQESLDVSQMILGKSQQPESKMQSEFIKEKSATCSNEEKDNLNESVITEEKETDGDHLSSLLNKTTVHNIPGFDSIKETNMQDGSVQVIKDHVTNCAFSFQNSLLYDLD
UniProt Q9UKV8, sequence (Q9UKV8 whole entry): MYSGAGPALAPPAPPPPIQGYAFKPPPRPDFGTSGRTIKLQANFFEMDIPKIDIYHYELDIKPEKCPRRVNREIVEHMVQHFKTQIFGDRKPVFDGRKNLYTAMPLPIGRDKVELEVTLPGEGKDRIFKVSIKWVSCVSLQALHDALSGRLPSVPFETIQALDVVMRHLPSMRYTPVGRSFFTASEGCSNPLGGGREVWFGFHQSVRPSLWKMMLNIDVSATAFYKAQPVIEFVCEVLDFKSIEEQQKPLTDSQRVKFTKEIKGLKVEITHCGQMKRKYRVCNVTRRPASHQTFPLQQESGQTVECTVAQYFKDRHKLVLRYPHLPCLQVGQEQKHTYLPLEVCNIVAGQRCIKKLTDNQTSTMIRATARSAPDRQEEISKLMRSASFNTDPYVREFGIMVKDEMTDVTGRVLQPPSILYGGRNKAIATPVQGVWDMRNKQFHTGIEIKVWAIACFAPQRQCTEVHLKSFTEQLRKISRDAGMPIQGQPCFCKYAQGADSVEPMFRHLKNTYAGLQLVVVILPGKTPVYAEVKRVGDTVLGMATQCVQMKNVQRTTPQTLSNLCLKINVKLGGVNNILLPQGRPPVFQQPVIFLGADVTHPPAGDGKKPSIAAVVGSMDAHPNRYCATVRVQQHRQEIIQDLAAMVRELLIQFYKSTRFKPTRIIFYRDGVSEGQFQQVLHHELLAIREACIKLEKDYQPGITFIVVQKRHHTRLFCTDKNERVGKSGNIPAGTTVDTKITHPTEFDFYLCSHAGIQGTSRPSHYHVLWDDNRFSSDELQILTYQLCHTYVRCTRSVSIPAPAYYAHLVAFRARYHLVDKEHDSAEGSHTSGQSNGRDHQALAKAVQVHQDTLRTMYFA
UniProt Q9UJ83, sequence (Q9UJ83 whole entry): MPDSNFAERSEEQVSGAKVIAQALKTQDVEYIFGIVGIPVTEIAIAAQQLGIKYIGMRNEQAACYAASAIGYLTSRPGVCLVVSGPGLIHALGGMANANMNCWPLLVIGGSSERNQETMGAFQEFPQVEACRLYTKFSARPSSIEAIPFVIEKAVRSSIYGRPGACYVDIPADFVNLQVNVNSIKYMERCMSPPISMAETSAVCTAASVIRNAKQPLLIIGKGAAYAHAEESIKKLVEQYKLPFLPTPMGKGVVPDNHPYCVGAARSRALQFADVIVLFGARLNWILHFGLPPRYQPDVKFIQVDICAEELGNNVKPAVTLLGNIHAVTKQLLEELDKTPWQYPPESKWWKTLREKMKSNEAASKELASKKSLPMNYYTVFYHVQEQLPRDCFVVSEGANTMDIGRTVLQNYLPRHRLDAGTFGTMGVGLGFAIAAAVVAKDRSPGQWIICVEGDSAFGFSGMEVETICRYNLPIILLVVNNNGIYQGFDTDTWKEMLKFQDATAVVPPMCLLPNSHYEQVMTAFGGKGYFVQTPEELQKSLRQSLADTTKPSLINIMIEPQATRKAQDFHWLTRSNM
UniProt Q9UJX6, sequence (Q9UJX6 whole entry): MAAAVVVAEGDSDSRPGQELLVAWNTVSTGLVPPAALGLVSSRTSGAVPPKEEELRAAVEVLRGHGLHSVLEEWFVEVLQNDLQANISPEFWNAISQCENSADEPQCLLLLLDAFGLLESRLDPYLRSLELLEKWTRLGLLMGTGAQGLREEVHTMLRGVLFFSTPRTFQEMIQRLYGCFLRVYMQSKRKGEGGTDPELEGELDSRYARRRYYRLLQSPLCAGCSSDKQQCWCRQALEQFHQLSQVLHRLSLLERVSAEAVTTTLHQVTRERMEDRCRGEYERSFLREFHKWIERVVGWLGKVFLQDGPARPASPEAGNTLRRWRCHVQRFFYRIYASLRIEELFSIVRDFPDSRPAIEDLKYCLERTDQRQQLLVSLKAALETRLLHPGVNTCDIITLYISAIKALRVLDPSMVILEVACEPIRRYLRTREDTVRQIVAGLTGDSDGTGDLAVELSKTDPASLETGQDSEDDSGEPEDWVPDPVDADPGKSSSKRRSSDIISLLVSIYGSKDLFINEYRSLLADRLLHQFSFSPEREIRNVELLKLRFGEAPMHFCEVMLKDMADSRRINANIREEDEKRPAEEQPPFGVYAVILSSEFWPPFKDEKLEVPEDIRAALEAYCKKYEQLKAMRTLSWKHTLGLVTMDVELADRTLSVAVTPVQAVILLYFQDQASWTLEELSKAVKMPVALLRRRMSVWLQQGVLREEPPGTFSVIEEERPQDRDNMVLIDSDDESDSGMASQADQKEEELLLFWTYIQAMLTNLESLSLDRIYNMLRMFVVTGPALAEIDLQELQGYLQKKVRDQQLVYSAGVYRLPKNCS

DDX18 (UniProt Q9NVP1): the NP40-soluble protein abundance was found to be 1.084 ± 0.0038 (concentration: 0.1mM); 1.11 ± 0.024 (concentration: 0.5mM); 1.08 ± 0.021 (concentration: 1mM); 1.2 ± 0.071 (concentration: 2mM); 1.42 ± 0.057 (concentration: 4mM); 1.55 ± 0.061 (concentration: 6mM). The NP40-soluble protein abundance is, setting by setting: (concentration: 8mM) 1.69 ± 0.043; (concentration: 10mM) 1.94 ± 0.066.
As to UniProt Q9UJ83|Q9UJ83-2|Q9UJ83-3, the NP40-soluble protein abundance runs as follows: (concentration: 0.1mM) 1.067 ± 0.0066; (concentration: 0.5mM) 1.03 ± 0.11; (concentration: 1mM) 0.98 ± 0.05; (concentration: 2mM) 1.01 ± 0.11; (concentration: 4mM) 0.987 ± 0.04; (concentration: 6mM) 0.958 ± 0.08. For the same target, the NP40-soluble protein abundance reads like this: (concentration: 8mM) 0.926 ± 0.021; (concentration: 10mM) 0.9129 ± 0.0074.
UniProt Q9UKV8: the NP40-soluble protein abundance (concentration: 0.1mM) turned out to be 1.08 ± 0.065; the NP40-soluble protein abundance (concentration: 0.5mM) was found to be 1.14 ± 0.053; the NP40-soluble protein abundance (concentration: 1mM) is 1.06 ± 0.045; the NP40-soluble protein abundance (concentration: 2mM) came to 1.11 ± 0.053; the NP40-soluble protein abundance (concentration: 4mM) came to 1.1 ± 0.026; the NP40-soluble protein abundance (concentration: 6mM) is 1.07 ± 0.078. For the same target, the NP40-soluble protein abundance is, setting by setting: (concentration: 8mM) 1.07 ± 0.057; (concentration: 10mM) 1.05 ± 0.061.
Regarding UniProt Q9UJX6|Q9UJX6-2, the NP40-soluble protein abundance is 1.3 ± 0.28 (concentration: 0.1mM); 1.33 ± 0.37 (concentration: 0.5mM); 1.18 ± 0.28 (concentration: 1mM); 1.26 ± 0.47 (concentration: 2mM); 1.3 ± 0.37 (concentration: 4mM); 1.25 ± 0.46 (concentration: 6mM). The NP40-soluble protein abundance is, setting by setting: (concentration: 8mM) 1.12 ± 0.31; (concentration: 10mM) 1.22 ± 0.48.
Take UniProt Q9NVR5: the NP40-soluble protein abundance reads like this: (concentration: 0.1mM) 0.928 ± 0.076; (concentration: 0.5mM) 0.944 ± 0.078; (concentration: 1mM) 0.923 ± 0.048; (concentration: 2mM) 0.885 ± 0.16; (concentration: 4mM) 0.866 ± 0.12; (concentration: 6mM) 0.931 ± 0.13. Also, the NP40-soluble protein abundance came to 0.869 ± 0.086 (concentration: 8mM) and 0.906 ± 0.082 (concentration: 10mM).
